Experimental data reported in PubChem BioAssay (NCATS).
Results filed as inconclusive are left out. Active and inactive are the calls of the source. The call rests on the fitted dose curve; in most records, active means well fitted curve in the direction sought with a large enough effect; inconclusive means small, poorly fitted or top-dose-only effect, or another doubt; inactive means no such curve, though single readings can be large; an effect the other way counts as inactive or inconclusive.

Legend:
[1] = qHTS of pediatric cancer cell lines to identify multiple opportunities for drug repurposing: Primary screen for LAN-5 cells (AID 1347100); further: potency means the concentration at half of the fitted maximal effect
Procedure, shortened: (§1)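 Viability after 48 h compound treatment at 37C, 500-1,000 cells/well, read as ATP luminescence with CellTiter-Glo. Primary screens used 11-point (MIPE, 0.78 nM-46 µM) or 8-point (NPC, 0.59 nM-46 µM) final concentrations; follow-up screens used 11-point dilutions.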

[2] = qHTS of pediatric cancer cell lines to identify multiple opportunities for drug repurposing: Primary screen for Rh18 cells (AID 1347102); further: nearly all actives have a fitted effect of over 65% in size; further: potency means the concentration at half of the fitted maximal effect
Procedure, shortened: as §1

[3] = qHTS of pediatric cancer cell lines to identify multiple opportunities for drug repurposing: Primary screen for OHS-50 cells (AID 1347103); further: nearly all actives have a fitted effect of over 40% in size; further: potency means the concentration at half of the fitted maximal effect
Procedure, shortened: (§2)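 Cells (500-1,000/well) rested 5 h, then received compounds for 48 h; metabolically active cells were measured by CellTiter-Glo luminescence. Final concentrations spanned up to 46 µM (MIPE, 11-point) or 0.59 nM-46 µM (NPC, 8-point) in primary screens, 11-point in follow-ups.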

[4] = qHTS of pediatric cancer cell lines to identify multiple opportunities for drug repurposing: Primary screen for MG 63 (6-TG R) cells (AID 1347105); further: nearly all actives have a fitted effect of over 50% in size; further: potency means the concentration at half of the fitted maximal effect
Procedure, shortened: (§3)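 Cells seeded at 500-1,000 cells/well in growth media, rested 5 hours at 37 degrees C, 5% CO2, then dosed; MIPE compounds at 11-point (from 0.78 nM) and NPC at 8-point (from 0.59 nM) final concentrations. Viability by CellTiter-Glo luminescence after 48 hours.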

[5] = qHTS of pediatric cancer cell lines to identify multiple opportunities for drug repurposing: Primary screen for Rh30 cells (AID 1347107); further: nearly all actives have a fitted effect of over 75% in size; further: potency means the concentration at half of the fitted maximal effect
Procedure, shortened: as §1

[6] = qHTS of pediatric cancer cell lines to identify multiple opportunities for drug repurposing: Primary screen for Rh41 cells (AID 1347108); further: nearly all actives have a fitted effect of over 70% in size; further: potency means the concentration at half of the fitted maximal effect
Procedure, shortened: as §3

[7] = qHTS of pediatric cancer cell lines to identify multiple opportunities for drug repurposing: Confirmatory screen for NB1643 cells (AID 1347109); further: nearly all actives have a fitted effect of over 45% in size; further: potency means the concentration at half of the fitted maximal effect
Procedure, shortened: as §1

[8] = qHTS of pediatric cancer cell lines to identify multiple opportunities for drug repurposing: Primary screen for BT-12 cells (AID 1347101); further: nearly all actives have a fitted effect of over 25% in size; further: potency means the concentration at half of the fitted maximal effect
Procedure, shortened: as §2

[9] = qHTS of pediatric cancer cell lines to identify multiple opportunities for drug repurposing: Primary screen for control Hh wild type fibroblast cells (AID 1347106);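 further: series mostly up to about 46 µM; a drop in luminescence marks cytotoxicity and a rise apparent proliferation; nearly all actives have a fitted effect of over 55% in size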
Procedure, shortened: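 Cells (500-1,000/well) in growth media were settled 5 h at 37 degrees C, then given compounds for 48 h. Viability was read as CellTiter-Glo luminescence. Primary runs used MIPE at 11 points (0.78 nM-46 µM) and NPC at 8 points (0.59 nM-46 µM); follow-ups used 11 points.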

[10] = qHTS of pediatric cancer cell lines to identify multiple opportunities for drug repurposing: Primary screen for RD cells (AID 1347104); further: nearly all actives have a fitted effect of over 55% in size; further: potency means the concentration at half of the fitted maximal effect
Procedure, shortened: as §3

Measured: Potency

Oc1cccc(-c2nc(N3CCOCC3)c3oc4ncccc4c3n2)c1
active: [1] 0.96 µM | [2] 0.303 µM | [3] 0.444 µM | [4] 0.0855 µM | [5] 13.6 µM | [6] 0.382 µM | [7] 2.4 µM

COc1ccc2c3n(c(=NC(=O)c4cccnc4)nc2c1OC)CCN3
inactive: [8] | [9] | [5]
active: [1] 14.8 µM | [4] 2.35 µM | [6] 0.935 µM

CCCc1nn(C)c2c(=O)[nH]c(-c3cc(S(=O)(=O)N4CCN(C)CC4)ccc3OCC)nc12
inactive: [1] | [2] | [4] | [9] | [5]

CS(=O)(=O)c1cccc(CNc2nc(Nc3ccc4c(c3)CCC(=O)N4)ncc2C(F)(F)F)c1
inactive: [9]
active: [1] 3.32 µM | [3] 6.11 µM | [10] 16.6 µM | [4] 11.8 µM

CCOC(=O)C1=C[C@]2(CC)CCCN3CCc4c(n1c1ccccc41)[C@@H]32
inactive: [8] | [2] | [9] | [5] | [6]
active: [3] 24.3 µM

COc1ccccc1-c1cccc(-c2c(O)c3cc(C#N)c(Cl)cc3[nH]c2=O)c1
not listed: [2] | [7] | [8]
inactive: all other assays above

O=C1CCCC2=C1C(c1[nH]ncc1Cl)N=C(Nc1nc3ccccc3o1)N2 (stereo not given)
inactive: [1] | [4] | [9] | [5]

CNC(=O)c1ccccc1Sc1ccc2c(/C=C/c3ccccn3)n[nH]c2c1
active: [8] 17.4 µM | [3] 17.4 µM
inactive: [10] | [5]

CCOc1ccn(-c2ccc(F)cc2)c(=O)c1C(=O)Nc1ccc(Oc2ccnc(N)c2Cl)c(F)c1
active: [1] 7.43 µM | [3] 19.3 µM
inactive: [10] | [5]

CCC(C)N(C)C(=O)c1cc2ccccc2c(-c2ccccc2Cl)n1 (stereo not given)
inactive: [1] | [10] | [4] | [9] | [5]

Cc1n[nH]c(C)c1Cc1sc2c(c1C(=O)N1C[C@H](O)CO1)c(=O)n(C)c(=O)n2CC(C)C
inactive: [8] | [2] | [3] | [4] | [9] | [5]

COc1ccc(COc2cc3oc(=O)c4cc(C(C)O)ccc4c3cc2OC)cc1 (stereo not given)
active: [4] 18.7 µM | [6] 18.7 µM
inactive: [1]

COc1c(Cl)cc2c([nH]c3cnccc32)c1NC(=O)c1cccnc1C
inactive: [1] | [9] | [5]

Cc1cc([C@@H](C)Nc2ccccc2C(=O)O)c2nc(N3CCOCC3)cc(=O)n2c1
inactive: [9]
active: [1] 34 µM | [3] 2.22 µM | [4] 1.71 µM | [6] 8.55 µM

CC[C@H](Nc1ncnc2nc[nH]c12)c1nc2cccc(F)c2c(=O)n1-c1ccccc1
inactive: [9]
active: [1] 20.9 µM | [3] 6.85 µM | [4] 2.35 µM | [6] 14.8 µM

Cc1ccnc(NS(=O)(=O)c2ccc(NC(=O)Nc3ccc(S(=O)(=O)Nc4nccc(C)n4)cc3)cc2)n1
active: [8] 24.3 µM
not listed: [1] | [7]
inactive: all other assays above

CN[C@@H](C)C(=O)N[C@H]1CCCC[C@H]2CC[C@@H](C(=O)N[C@@H](c3ccccc3)c3cn(CCCCc4ccc(CCCCn5cc([C@@H](NC(=O)[C@@H]6CC[C@@H]7CCCC[C@H](NC(=O)[C@H](C)NC)C(=O)N76)c6ccccc6)nn5)cc4)nn3)N2C1=O
active: [8] 27.3 µM | [2] 14.8 µM
inactive: [4] | [9]

Cc1c(C)c2c(c(C)c1O)CCC(C)(COc1ccc(CC3SC(=O)NC3=O)cc1)O2 (stereo not given)
not listed: [2] | [8]
inactive: all other assays above
